From PubChem BioAssay (Tox21)
Results filed as inconclusive are left out. Active and inactive are the calls of the source. Unless noted, calls come from the whole dose curve; as a rule, active = well fitted curve in the direction sought with a large enough effect in the repeat runs; inconclusive = weak or mixed curves; inactive = no such curve, though single readings can be large; an effect the other way counts as inactive or inconclusive.

Columns and labels:
[1] = A CellTox Green Cytotoxicity Assay to monitor cytotoxicity in HepG2 cells - 0 hour (AID 1224882); note: nearly all actives have a fitted effect of over 35% in size
Procedure, shortened: (§1)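 HepG2, 600 cells/well premixed w/ CellTox Green; 5 h settle, 37 C/5% CO2; pintool cpd add (DMSO); 37 C, 40 h; fluorescence read at 0, 8, 16, 24, 32, 40 h.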

[2] = A CellTox Green Cytotoxicity Assay to monitor cytotoxicity in HepG2 cells - 32 hour (AID 1224883); note: nearly all actives have a fitted effect of over 50% in size; note: potency is the fitted concentration of half-maximal effect
Procedure, shortened: as §1

[3] = qHTS RealTime-Glo MT Cell Viability Assay in HEK293 cells - 24 hour (AID 1224886); note: nearly all actives have a fitted effect of over 50% in size; note: potency is the fitted concentration of half-maximal effect
Procedure, shortened: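 Homogeneous bioluminescent viability format in HEK293 cells (600 cells/well). Following 5 h at 37 C/5% CO2, 23 nL compound was pintooled; the signal was measured repeatedly during 40 h incubation.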

[4] = qHTS RealTime-Glo MT Cell Viability Assay in HEK293 cells - 8 hour (AID 1224887); note: nearly all actives have a fitted effect of over 50% in size; note: potency is the fitted concentration of half-maximal effect
Procedure, shortened: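 Luminescence readout at each listed time point; HEK293, 600 cells/well, RealTime-Glo MT reagent added with cells; compounds pinned (23 nL in DMSO) after 5 h at 37 C; continuous culture at 37 C.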

[5] = qHTS RealTime-Glo MT Cell Viability Assay in HepG2 cells - 0 hour (AID 1224889); note: nearly all actives have a fitted effect of over 50% in size; note: potency is the fitted concentration of half-maximal effect
Procedure, shortened: (§2)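 Cell number in HepG2 cultures estimated from NanoLuc luminescence generated by metabolic reduction of a prosubstrate by living cells. The homogeneous, nonlytic format allowed repeated reads at 0, 8, 16, 24, 32 and 40 h of compound exposure.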

[6] = A CellTox Green Cytotoxicity Assay to monitor cytotoxicity in HepG2 cells - 8 hour (AID 1224890); note: nearly all actives have a fitted effect of over 45% in size
Procedure, shortened: as §1

[7] = qHTS assay to identify small molecule antagonists of the estrogen receptor alpha (ER-alpha) signaling pathway using the BG1 cell line in the presence of 0.1 nM 17-beta-estradiol - cell viability counter screen (AID 1259241); note: nearly all actives have a fitted effect of over 40% in size
Procedure, shortened: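 Estradiol-stimulated (0.1 nM) VM7Luc4E2 cells exposed to compounds 22 hr; viability measured by fluorescence of cleaved CellTiter-Fluor substrate after 30 min.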

[8] = qHTS assay to identify small molecule antagonists of the androgen receptor (AR) signaling pathway using the MDA cell line in the presence of 0.5 nM R1881 - cell viability counter screen (AID 1259242); note: nearly all actives have a fitted effect of over 45% in size; note: potency is the fitted concentration of half-maximal effect
Procedure, shortened: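 Live-cell protease fluorescence, CellTiter-Fluor, 30 min at 37C. Cells: MDA-kb2, 3,000/well, preincubated 5 hr. Compounds plus 0.5 nM R1881 final, 16 hr, 37C, 0% CO2.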

[9] = target: Estrogen receptor (Homo sapiens) (UniProt P03372); assay: qHTS assay to identify small molecule antagonists of the estrogen receptor alpha (ER-alpha) signaling pathway using the BG1 cell line in the presence of 0.1 nM 17-beta-estradiol (AID 1259244); note: nearly all actives have a fitted effect of over 50% in size
Chain of Estrogen receptor (Homo sapiens) (P03372 whole entry, looked up): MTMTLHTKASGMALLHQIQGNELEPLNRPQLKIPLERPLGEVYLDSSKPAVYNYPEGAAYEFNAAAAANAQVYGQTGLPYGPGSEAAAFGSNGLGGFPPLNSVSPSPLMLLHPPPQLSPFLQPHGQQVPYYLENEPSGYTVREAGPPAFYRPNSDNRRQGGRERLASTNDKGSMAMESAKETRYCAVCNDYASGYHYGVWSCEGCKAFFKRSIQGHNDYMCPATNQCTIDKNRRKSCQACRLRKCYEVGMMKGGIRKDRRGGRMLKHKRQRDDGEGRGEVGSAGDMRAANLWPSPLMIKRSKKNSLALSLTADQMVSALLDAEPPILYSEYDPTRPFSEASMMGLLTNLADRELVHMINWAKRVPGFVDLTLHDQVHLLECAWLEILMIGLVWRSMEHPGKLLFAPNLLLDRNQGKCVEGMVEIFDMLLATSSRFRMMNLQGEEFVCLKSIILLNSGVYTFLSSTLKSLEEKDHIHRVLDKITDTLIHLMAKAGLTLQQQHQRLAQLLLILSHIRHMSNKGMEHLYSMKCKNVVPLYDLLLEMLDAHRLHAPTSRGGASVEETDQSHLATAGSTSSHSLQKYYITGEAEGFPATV
Procedure, shortened: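 Luminescence after ONE-Glo (30 min, room temperature) measured ERE-luciferase activity in VM7Luc4E2 cells treated 22 h with compound and 0.1 nM final 17beta-estradiol as stimulator.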

[10] = qHTS assay to identify small molecule phospholipidosis (PLD) inducers (AID 1259344; active = well fitted curve in the direction sought with a large enough effect; an effect the other way counts as inactive or inconclusive)
Procedure, shortened: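 Image-based: LipidTOX Red pit count/intensity per well and per cell; HepG2, 24 h compound at 37 C, PFA fixation, Hoechst counterstain.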

[11] = qHTS assay to identify small molecule HDAC inhibitors (AID 1259364); note: potency is the fitted concentration of half-maximal effect;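 note: wild-type HCT-116 cells with endogenous class I/II HDAC activity; nearly all actives have a fitted effect of over 45% in size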
Procedure, shortened: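 HCT-116 (wild type), 1,500 cells/well, overnight; compound 2 hr 37C 5% CO2; HDAC-Glo I/II reagent 30 min RT; luminescence readout.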

[12] = qHTS assay to identify small molecule HDAC inhibitors - cell viability counter screen (AID 1259365)
Procedure, shortened: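 After overnight seeding at 1,500 cells per well, wild-type HCT-116 cultures took up compounds in DMSO for 2hr at 37 C. Viable cell content came from luminescence with CellTiter-Glo.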

[13] = qHTS assay to identify small molecule agonists of the sonic hedgehog signaling (Shh) pathway - cell viability counter screen (AID 1259366); note: nearly all actives have a fitted effect of over 50% in size; note: potency is the fitted concentration of half-maximal effect
Procedure, shortened: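 Same-well cytotoxicity read. Gli1-Luc reporter 3T3 cells; compounds 24hr, 37C/5% CO2; CellTiter-Fluor fluorescence.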

[14] = qHTS assay to identify small molecule antagonists of the sonic hedgehog signaling (Shh) pathway - cell viability counter screen (AID 1259367); note: nearly all actives have a fitted effect of over 55% in size; note: potency is the fitted concentration of half-maximal effect
Procedure, shortened: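 Tox21 library chemicals were tested on a Gli1-Luc NIH/3T3 clone (2,000 cells/well) stimulated by conditioned medium; viability was quantified as fluorescence from CellTiter-Fluor reagent added at 23 hr.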

[15] = qHTS assay to identify small molecule agonists of the sonic hedgehog signaling (Shh) pathway (AID 1259368; calls by dose curve;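 note: NIH/3T3-derived 3T3Gli1-Luc cells carrying a stable Gli1-driven firefly luciferase reporter; series mostly up to about 92 µM; nearly all actives have a fitted effect of over 15% in size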)
Procedure, shortened: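 Read-out: firefly luciferase luminescence from a Gli1 response element reporter stably integrated in NIH/3T3-derived 3T3Gli1-Luc cells, measured 30 min at room temperature after reagent addition. Compound exposure lasted 24 hr at 37 C, 5% CO2.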

[16] = qHTS assay to identify small molecule antagonists of the sonic hedgehog signaling (Shh) pathway (AID 1259369; calls by dose curve; note: nearly all actives have a fitted effect of over 45% in size; note: potency is the fitted concentration of half-maximal effect)
Procedure, shortened: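 Luminescence readout: firefly Luc under Gli1 response element in 3T3Gli1-Luc cells (NIH/3T3 clone). Antagonist mode, stimulation by conditioned medium; compound exposure 24hr at 37 C, 5% CO2.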

[17] = A CellTox Green Cytotoxicity Assay to monitor cytotoxicity in HEK293 cells - 16 hour (AID 1224888); note: nearly all actives have a fitted effect of over 35% in size; note: potency is the fitted concentration of half-maximal effect
Procedure, shortened: (§3)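 Read-out: fluorescence of a cell-impermeant cyanine dye staining DNA of dead cells, proportional to cytotoxicity. HEK293, 600 cells/well with reagent, compound (23 nL DMSO) added after 5 h; reads at 0, 8, 16, 24, 32, 40 h.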

[18] = target: Androgen receptor (Homo sapiens) (UniProt P10275); assay: qHTS assay to identify small molecule antagonists of the androgen receptor (AR) signaling pathway using the MDA cell line in the presence of 0.5 nM R1881 (AID 1259243); note: nearly all actives have a fitted effect of over 50% in size; note: potency is the fitted concentration of half-maximal effect
Chain of Androgen receptor (Homo sapiens) (P10275 whole entry, looked up): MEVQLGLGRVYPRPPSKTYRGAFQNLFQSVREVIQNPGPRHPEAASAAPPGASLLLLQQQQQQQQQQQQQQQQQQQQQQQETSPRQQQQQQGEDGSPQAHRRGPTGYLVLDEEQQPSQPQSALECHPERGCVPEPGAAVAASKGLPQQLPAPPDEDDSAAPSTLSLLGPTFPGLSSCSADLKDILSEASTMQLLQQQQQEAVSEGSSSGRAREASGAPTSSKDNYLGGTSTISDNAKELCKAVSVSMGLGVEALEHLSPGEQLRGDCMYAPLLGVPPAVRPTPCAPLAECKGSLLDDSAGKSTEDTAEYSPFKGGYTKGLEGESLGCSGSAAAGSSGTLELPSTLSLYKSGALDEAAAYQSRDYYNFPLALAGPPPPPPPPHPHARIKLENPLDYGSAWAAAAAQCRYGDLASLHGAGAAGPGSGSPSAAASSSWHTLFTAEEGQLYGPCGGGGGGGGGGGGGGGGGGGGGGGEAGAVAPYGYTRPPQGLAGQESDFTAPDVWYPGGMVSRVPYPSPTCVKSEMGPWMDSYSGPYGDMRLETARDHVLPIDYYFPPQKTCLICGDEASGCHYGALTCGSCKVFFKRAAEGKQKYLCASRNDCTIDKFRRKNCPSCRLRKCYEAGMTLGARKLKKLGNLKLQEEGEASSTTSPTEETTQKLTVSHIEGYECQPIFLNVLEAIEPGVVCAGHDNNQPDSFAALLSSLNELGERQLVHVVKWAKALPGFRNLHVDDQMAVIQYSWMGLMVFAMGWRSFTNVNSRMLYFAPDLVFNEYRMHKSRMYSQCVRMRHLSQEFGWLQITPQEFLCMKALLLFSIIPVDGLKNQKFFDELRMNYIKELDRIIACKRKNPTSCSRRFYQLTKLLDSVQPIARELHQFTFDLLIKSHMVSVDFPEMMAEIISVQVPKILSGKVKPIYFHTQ
Procedure, shortened: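 MDA-kb2, MMTV-luc (AR/GR elements); 3,000 cells/well; cpd + 0.5 nM R1881 final; 16 hr 37C, 0% CO2; ONE-Glo 30 min RT; luminescence.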

[19] = A CellTox Green Cytotoxicity Assay to monitor cytotoxicity in HEK293 cells - 8 hour (AID 1224884); note: nearly all actives have a fitted effect of over 35% in size
Procedure, shortened: as §3

[20] = qHTS RealTime-Glo MT Cell Viability Assay in HepG2 cells - 16 hour (AID 1224885); note: nearly all actives have a fitted effect of over 50% in size; note: potency is the fitted concentration of half-maximal effect
Procedure, shortened: as §2
% is set by controls: 0 for no effect and ±100 for the full control effect.

C[C@H]1C[C@H]2[C@@H]3CCC4=CC(=O)C=C[C@]4(C)[C@@]3(Cl)[C@@H](O)C[C@]2(C)[C@@]1(O)C(=O)CO
inactive: Potency [1] | Potency [2] | Potency [3] | Potency [4] | Potency [5] | Potency [6] | Potency [7] | Potency [8] | Potency [9] | Potency [10] | Potency [11] | Potency [12] | Potency [13] | Potency [14] | outcome [15] | Potency [16]

CCCCCCCCCc1ccc(OCCOCCO)cc1
inactive: Potency [1] | Potency [5] | Potency [11] | Potency [12] | outcome [15]
active: Potency [2] 20.5 µM | Potency [3] 1.3 µM | Potency [4] 3.25 µM | Potency [17] 14.5 µM | Potency [8] 5.74 µM | Potency [18] 2.28 µM | Potency [16] 8.1 µM

ClCCOCCOCCCl
inactive: Potency [1] | Potency [3] | Potency [4] | Potency [17] | Potency [5] | Potency [6] | Potency [7] | Potency [8] | Potency [9] | Potency [11] | Potency [12] | Potency [13] | Potency [14] | outcome [15] | Potency [16]

O=C(O)c1ccc(-n2nc(-c3ccccc3O)nc2-c2ccccc2O)cc1
inactive: Potency [2] | Potency [19] | Potency [20] | Potency [3] | Potency [4] | Potency [17] | Potency [5] | Potency [6] | Potency [7] | Potency [8] | PLD induction [10] -4.07% [at 1.53 µM] | Potency [11] | Potency [12] | Potency [13] | Potency [14] | outcome [15]

C#C[C@]1(O)CC[C@H]2[C@@H]3CCc4cc(OC5CCCC5)ccc4[C@H]3CC[C@@]21C
inactive: Potency [1] | Potency [19] | Potency [17] | Potency [5] | Potency [7] | Potency [8] | Potency [11] | Potency [12] | Potency [13] | Potency [14] | outcome [15] | Potency [16]

COc1ccc2cccc(CCNC(C)=O)c2c1
inactive: Potency [19] | Potency [20] | Potency [3] | Potency [4] | Potency [5] | Potency [7] | Potency [8] | Potency [18] | Potency [9] | Potency [11] | Potency [12] | Potency [13] | Potency [14] | outcome [15]

COc1ccc(S(=O)(=O)N2C(=O)[C@@](c3ccccc3OC)(N3C[C@H](O)C[C@H]3C(=O)N(C)C)c3cc(Cl)ccc32)c(OC)c1
active: Potency [3] 49 µM | Potency [18] 54.5 µM | Potency [13] 8.63 µM | Potency [14] 9.69 µM | Potency [16] 15.4 µM
inactive: Potency [1] | Potency [2] | Potency [17] | Potency [5] | Potency [11] | Potency [12] | outcome [15]

N=c1ccn2c(n1)O[C@H]1[C@H](O)[C@@H](CO)O[C@H]12
inactive: Potency [1] | Potency [19] | Potency [20] | Potency [3] | Potency [4] | Potency [17] | Potency [5] | Potency [6] | Potency [7] | Potency [8] | Potency [9] | Potency [10] | Potency [11] | Potency [12] | Potency [13] | Potency [14] | outcome [15]

O=C(Nc1ccccc1)c1ccccc1O
active: Potency [11] 8.63 µM | Potency [14] 61.1 µM | Potency [16] 54.5 µM
inactive: Potency [1] | Potency [20] | Potency [4] | Potency [17] | Potency [5] | Potency [6] | Potency [7] | Potency [9] | Potency [12] | outcome [15]

COC(=O)C1=C(C)NC(COC(N)=O)=C(C(=O)OC(C)C)C1c1cccc(Cl)c1Cl (stereo unspecified)
inactive: Potency [1] | Potency [19] | Potency [17] | Potency [6] | Potency [7] | Potency [8] | Potency [18] | Potency [9] | PLD induction [10] -2.54% [at 7.66 µM] | Potency [11] | Potency [12] | Potency [13] | outcome [15]
active: Potency [20] 23.9 µM | Potency [3] 26.8 µM | Potency [5] 1.9 µM

C=C(C)C(=O)OCC
inactive: Potency [1] | Potency [2] | Potency [3] | Potency [4] | Potency [17] | Potency [5] | Potency [6] | Potency [7] | Potency [8] | Potency [9] | Potency [11] | Potency [12] | Potency [13] | Potency [14] | outcome [15] | Potency [16]

Cc1oc(-c2ccccc2)nc1CCOc1cccc2c1ccn2CCC(=O)O
inactive: Potency [1] | Potency [2] | Potency [3] | Potency [4] | Potency [6] | Potency [8] | Potency [9] | Potency [11] | Potency [12] | outcome [15] | Potency [16]
active: Potency [13] 21.7 µM | Potency [14] 6.86 µM

CCOC(=O)Cc1cccc2ccccc12
active: Potency [2] 21.9 µM
inactive: Potency [19] | Potency [20] | Potency [3] | Potency [4] | Potency [17] | Potency [7] | Potency [8] | Potency [9] | Potency [11] | Potency [12] | Potency [13] | Potency [14] | outcome [15]

CCOC(=O)C1=C[C@]2(CC)CCCN3CCc4c(n1c1ccccc41)[C@@H]32
inactive: Potency [1] | Potency [19] | Potency [20] | Potency [3] | Potency [4] | Potency [5] | Potency [7] | Potency [8] | Potency [9] | Potency [10] | Potency [11] | Potency [12] | Potency [13] | Potency [14] | outcome [15]
